# Screening data (PubChem BioAssay)
# The list is not random: actives were taken first. Their share in the collection is about 3.7%.
# tim10-1 inh: growth inhibitors of tim10-1 mutant yeast; S. cerevisiae tim10-1 ts strain growth, BacTiter-Glo, 24 h; 2.2% of 330,000 active; inhibition, % at 20 µM;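 active = inhibition of at least 40%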;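 note: mutant grown at 25 °C; 0% = DMSO wells with yeast and 100% = wells holding no yeast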
# PfHsp90 yeast 2: reduces growth (ATP signal) of yeast expressing P. falciparum Hsp90; S. cerevisiae expressing PfHsp90, BacTiter-Glo ATP, 48 h; yeast lacking PDR1 and PDR3 efflux regulators; inhibition, % at 9.4 µM; 0.32% of 310,000 active;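 active = every replicate shows inhibition above about 80%, whatever the replicate mean, limit read from the data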;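 note: 0% = DMSO neutral controls and 100% = 20 µM radicicol positive controls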
# NALP3 yeast inh: NALP3 inhibition in yeast; Yeast reconstituted NLRP3/ASC/caspase-1, beta-gal luminescence, 24 h; inhibition, % at 10 µM; 0.39% of 330,000 active;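 active = inhibition of 50% or more; inactive = inhibition below 50%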;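 note: plate controls were induced DMSO wells for no effect and uninduced yeast grown without galactose for full effect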
# tim23-1 inh: growth inhibitors of tim23-1 mutant yeast; S. cerevisiae tim23-1 growth, BacTiter-Glo luminescence, 24 h; inhibition, % at 20 µM; 1.3% of 330,000 active;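 active = growth inhibition of the mutant yeast at or above 50%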;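 note: temperature-sensitive mutant grown at 25 °C; plate controls were DMSO-treated mutant yeast for no effect and medium wells lacking yeast for full effect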
# TIM10 inh: growth inhibitors of TIM10 yeast strain; inhibition, % at 10 µM; S. cerevisiae TIM10 strain growth, BacTiter-Glo luminescence, 24 h; 1.4% of 330,000 active;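 active = inhibition of 40% or more at the single tested concentration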;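 note: wild-type TIM10 isogenic control strain grown at permissive 25 °C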
# NALP3 confirm: NALP3 inhibition confirmation in yeast; shares compounds with NALP3 yeast inh; inhibition, % at 10 µM; yeast expressing human NALP3, luminescence; 81% of 1,300 active; in the data active = inhibition above about 48%
# Casp1-ASC yeast: caspase-1-ASC yeast counter-screen hit | AID 488784 | inhibition, % at 10 µM | shares compounds with NALP3 yeast inh | 66% of 1,000 active | yeast expressing Caspase-1-ASC, luminescence counter screen
# NALP3 yeast rt: yeast NALP3 inhibition, confirmed on retest. inhibition, % at 10 µM. yeast expressing human NALP3, luminescence read-out. 53% of 1,000 active. shares compounds with NALP3 yeast inh
# tim10-1 conf: tim10-1 yeast growth inhibition, confirmed | shares compounds with tim10-1 inh | S. cerevisiae tim10-1 ts strain growth, BacTiter-Glo, 24 h | inhibition, % at 20 µM | 56% of 7,400 active | AID 463213;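 active = inhibition of yeast growth at or above a set limit in either of two repeat tests at 20 µM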;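 note: tim10-1 mutant grown at permissive 25 °C to find synthetic lethal compounds; 0% = DMSO yeast wells and 100% = medium wells without yeast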
# TIM10 conf: TIM10 yeast growth inhibition, confirmed; S. cerevisiae tim10 strain growth, BacTiter-Glo luminescence, 24 h; 63% of 4,600 active; inhibition, % at 10 µM; shares compounds with TIM10 inh;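 active = inhibition of yeast growth at or above a set limit in either of two replicates at 10 µM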;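 note: this counterscreen used the strain with wild-type TIM10; 0% = yeast with DMSO and 100% = medium wells lacking yeast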
# tim23-1 confirm: confirmation of tim23-1 mutant yeast growth inhibitors. shares compounds with tim23-1 inh. S. cerevisiae tim23-1 growth, BacTiter-Glo luminescence, 24 h. inhibition, % at 20 µM. 83% of 4,400 active;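 active = inhibition above about 39% in either of two replicate wells at 20 µM, limit read from the data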;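 note: temperature-sensitive tim23-1 mutant grown at 25 °C; 0% = DMSO wells with yeast and 100% = medium wells without yeast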
# Numbers without * were called inactive; nt = not tested or not shown; + = active, no number. Cut-off read from the data, not from the text of the source, unless noted: active = inhibition above about 50%; inactive = the rest.
SMILES,tim10-1 inh,PfHsp90 yeast 2,NALP3 yeast inh,tim23-1 inh,TIM10 inh,NALP3 confirm,others
O=C(O)C(Cc1cnc[nH]1)NS(=O)(=O)c1ccc(Br)cc1 (centres undefined),12,11,19,9,1,nt,
CCC(=O)c1ccc(OC)c(OC)c1,-13,-3,13,-6,-1,nt,
Cn1c(O)c(C(c2ccccn2)c2c(O)n(C)c(=S)n(C)c2=O)c(=O)n(C)c1=S,9,-18,8,9,-18,nt,
CCCCC/C(=N\O)c1c[nH]c2ccccc12,30,-1,55*,43,14,57*,Casp1-ASC yeast=53*;NALP3 yeast rt=46
CN1C(=O)/C(=C/c2cccn2-c2ccc3ccccc3c2)C(=O)NC1=S,56*,2,56*,66*,46*,18,tim10-1 conf=53*;TIM10 conf=49*;tim23-1 confirm=64*
C[C@]12CC[C@H](O)CC1C(=O)CC1C2CC[C@@]2(C)C1CC[C@@H]2O (some centres undefined),1,9,50,9,-15,43,Casp1-ASC yeast=50*;NALP3 yeast rt=34
O=C(Cc1ccccc1F)N1CCN(CC(=O)N2CCCC2)CC1,-7,-8,6,-3,-3,nt,
C[C@]12CCC3C(CC[C@H]4C[C@@H](O)[C@H](O)C[C@]34C)C1CC[C@@H]2O (some centres undefined),-25,10,55*,-1,-15,60*,
COC(=O)C1=C(c2ccc(F)cc2F)C[C@@H]2CC[C@H]1N2C(=O)NC1Cc2ccccc2C1,6,9,-136,23,-6,22,
COc1cccc(CC(=O)N2CCN(Cc3cccc(Cl)c3)CC2)c1,29,11,14,35,18,nt,
CC1C(=O)OC2CCN3CC4OC4(COC(=O)C(C)(O)C1(C)O)C23 (centres undefined),nt,0,nt,nt,nt,nt,
CC(C)OCCCNC(=O)c1c(N)n(CC2CCCO2)c2nc3ccccc3nc12 (centres undefined),29,2,-5,30,18,nt,
COc1ccc2c3c1OC1C(=O)CC[C@@]4(O)[C@@H](C2)N(CC2CC2)CC[C@]314 (some centres undefined),-2,nt,-2,0,5,nt,
Cc1ccccc1-n1c(O)c(C(c2ccncc2)c2c(O)n(-c3ccccc3C)c(=O)[nH]c2=O)c(=O)[nH]c1=O,-1,-8,9,12,12,nt,
Nc1ccc(N=Nc2ccccc2)cc1,18,17,32,12,4,nt,
Cc1ccc(NC(=O)CSc2nnc([C@@H](N)Cc3c[nH]c4ccccc34)o2)c(C)c1,18,-4,-5,26,18,nt,
COc1cccc(Oc2coc3cc(OC(=O)N(C)C)ccc3c2=O)c1,17,-7,26,11,4,nt,
Cc1cccnc1-n1c(CN2C(=O)c3ccccc3C2=O)nc2ccccc2c1=O,51*,7,-17,32,20,nt,tim10-1 conf=30*
CCC1C=CC=CC[C@H](C)[C@@H](O)[C@](C)(O)C(=O)[C@@H](C)[C@H](O)[C@@H](C)C(=O)[C@H](C)[C@@H](O)[C@H](C)C=CC(=O)OC2[C@@H](C)C(CC1)OC1(CC[C@@H](C)C(C[C@H](C)O)O1)[C@@H]2C (some centres undefined),31,nt,82*,46,13,88*,Casp1-ASC yeast=57*;NALP3 yeast rt=72*
C[C@@H]1C[C@@H]([C@H](O)CC2CC(=O)NC(=O)C2)C(=O)[C@@H](C)C1,38,+,97*,73*,68*,98*,Casp1-ASC yeast=99*;NALP3 yeast rt=98*;TIM10 conf=64*;tim23-1 confirm=69*
C[C@]12CCC3C(CC[C@H]4C[C@@H](O)CC[C@]34C)C1C[C@@H](O)[C@]2(C)O (some centres undefined),1,14,50*,8,-2,57*,
CCCCOc1ccc(CCN)cc1Cl,4,-10,41,2,3,nt,
C[C@]12CCC(=O)C=C1C=CC1C2CC[C@@]2(C)C1CC[C@@H]2O (some centres undefined),nt,-8,nt,nt,nt,nt,
C[C@]12CCC3C(CC[C@H]4C[C@@H](O)CC[C@]34C)C1CC[C@@]2(O)C(F)(F)F (some centres undefined),-1,nt,56*,26,-13,55*,
CN1C(=O)C(=Cc2c(OCc3cnc(Cl)s3)ccc3ccccc23)C(=O)N(C)C1=O,22,-6,59*,75*,46*,58*,Casp1-ASC yeast=72*;NALP3 yeast rt=62*;TIM10 conf=53*;tim23-1 confirm=81*
SMILES,tim10-1 inh,PfHsp90 yeast 2,NALP3 yeast inh,tim23-1 inh,TIM10 inh,NALP3 confirm,others
COC(=O)C1=C(c2ccc(S(C)(=O)=O)cc2)C[C@@H]2CC[C@H]1N2C(=O)N1CCCCC1,1,-15,12,23,14,nt,
C[C@]12CC[C@@H](O)C[C@@H]1CC[C@@H]1[C@@H]2CC[C@]2(C)[C@@H](O)CC[C@@H]12,23,9,53*,40,-2,66*,Casp1-ASC yeast=57*;NALP3 yeast rt=49
C=CCn1c(O)c(/C(C)=N/N2CCCCCC2)c(=O)[nH]c1=O,20,-8,-8,14,6,nt,
Cc1[nH]c2ccc(OC(F)(F)F)cc2c1CCNCc1cccc([N+](=O)[O-])c1,-26,-3,-1,13,32,nt,
Clc1ccc(C[n+]2c(-c3ccccc3)cc(-c3ccccc3)cc2-c2ccccc2)cc1,45*,18,16,31,37,nt,tim10-1 conf=38*
O=C(CCN1CCOCC1)NCC(=O)Nc1ccc(Br)cc1C(=O)c1ccccc1,-4,9,4,18,9,nt,
Brc1ccc2[nH]cc(/C=N/N3CCCCC3)c2c1,42*,-7,28,47,18,nt,tim10-1 conf=22
CC(C)Oc1ccc(CCN)cc1Cl,-17,24,53*,-2,3,57*,Casp1-ASC yeast=35;NALP3 yeast rt=46
